High-throughput results deposited in PubChem by National Center for Advancing Translational Sciences (NCATS).
POLB inh – qHTS Assay for Inhibitors of DNA Polymerase Beta; Potency, µM (series often up to 114 µM), usual class: inhibitors; Pol beta primer extension/strand displacement, fluorescence kinetic; 1.3% of 340,000 active
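Pol beta (10 nM) and compounds were preincubated 15 min at room temperature, then 50 nM substrate (final) started primer extension/strand displacement. Reads were taken at 0 and 10 min; concentration-response data were fitted to a four-parameter Hill equation.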
WRN helicase inh-1 – qHTS for Inhibitors of WRN Helicase. Bifunctional 3'-5' exonuclease/ATP-dependent helicase WRN (Homo sapiens), Q14191. WRN helicase unwinding, fluorescent forked duplex, kinetic. Potency, µM (top dose mostly 114 µM), hits mostly inhibitors. 0.46% of 360,000 active. AID 651768, 2012; further: nearly all actives have a fitted effect of over 55% in size
Target sequence (Q14191 whole entry, looked up): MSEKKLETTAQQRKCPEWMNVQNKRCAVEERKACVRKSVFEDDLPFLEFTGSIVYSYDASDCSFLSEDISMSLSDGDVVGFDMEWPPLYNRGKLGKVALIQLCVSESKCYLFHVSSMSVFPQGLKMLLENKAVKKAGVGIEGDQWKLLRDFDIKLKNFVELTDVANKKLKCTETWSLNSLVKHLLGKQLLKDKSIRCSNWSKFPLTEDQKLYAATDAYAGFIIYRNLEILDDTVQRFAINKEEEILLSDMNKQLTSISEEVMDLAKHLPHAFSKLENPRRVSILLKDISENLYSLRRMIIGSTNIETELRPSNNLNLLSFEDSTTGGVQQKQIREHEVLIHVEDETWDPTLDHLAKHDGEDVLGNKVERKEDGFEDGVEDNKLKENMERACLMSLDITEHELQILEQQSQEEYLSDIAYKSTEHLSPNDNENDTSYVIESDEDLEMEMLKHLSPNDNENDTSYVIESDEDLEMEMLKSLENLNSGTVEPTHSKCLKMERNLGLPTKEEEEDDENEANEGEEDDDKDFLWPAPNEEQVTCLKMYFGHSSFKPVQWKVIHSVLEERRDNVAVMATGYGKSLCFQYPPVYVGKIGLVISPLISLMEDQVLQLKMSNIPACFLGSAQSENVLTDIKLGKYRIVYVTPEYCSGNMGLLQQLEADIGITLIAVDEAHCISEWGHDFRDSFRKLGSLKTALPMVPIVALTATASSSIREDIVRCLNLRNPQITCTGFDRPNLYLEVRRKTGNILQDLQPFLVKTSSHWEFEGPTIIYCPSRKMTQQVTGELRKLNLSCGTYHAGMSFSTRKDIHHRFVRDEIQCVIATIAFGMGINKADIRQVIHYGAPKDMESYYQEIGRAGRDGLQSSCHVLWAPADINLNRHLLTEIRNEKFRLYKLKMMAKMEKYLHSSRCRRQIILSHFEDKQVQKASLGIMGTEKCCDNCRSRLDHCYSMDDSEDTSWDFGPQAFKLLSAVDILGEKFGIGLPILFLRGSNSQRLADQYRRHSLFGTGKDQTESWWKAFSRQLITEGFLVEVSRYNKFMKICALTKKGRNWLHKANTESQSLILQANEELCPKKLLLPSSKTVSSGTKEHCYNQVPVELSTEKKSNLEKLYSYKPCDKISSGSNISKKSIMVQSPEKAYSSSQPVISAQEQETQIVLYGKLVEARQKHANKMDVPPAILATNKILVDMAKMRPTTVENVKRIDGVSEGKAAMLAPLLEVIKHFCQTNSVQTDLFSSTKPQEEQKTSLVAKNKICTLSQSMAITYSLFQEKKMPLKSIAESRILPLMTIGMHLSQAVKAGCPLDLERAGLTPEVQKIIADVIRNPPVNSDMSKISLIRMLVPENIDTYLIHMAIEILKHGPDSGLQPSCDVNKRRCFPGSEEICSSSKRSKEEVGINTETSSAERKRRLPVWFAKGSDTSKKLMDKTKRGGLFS
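Kinetic fluorescence helicase assay: unwinding of a quenched forked DNA duplex (100 nM final) with 2 mM ATP final raises red fluorescence (525/598 nm). Compounds sat 15 min at room temperature with 20 nM WRN beforehand.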
POLH inh – qHTS for Inhibitors of Polymerase Eta | DNA polymerase eta (Homo sapiens), Q9Y253 | recombinant Pol eta, fluorescent DNA replication assay | Potency, µM (highest dose often 114 µM), usual class: inhibitors | 1.2% of 390,000 active | AID 588591, 2011
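Pol eta (10 nM) was preincubated with compounds for 15 min at room temperature, after which fluorescent replication substrate (50 nM final) was added to start the reaction. Fluorescence was read kinetically at 0 and 10 min.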
POLI inh – qHTS for Inhibitors of Polymerase Iota; 1% of 390,000 active; Potency, µM (series often up to 115 µM), usual class: inhibitors; Pol iota fluorescent replication assay, 10 min; AID 588590, 2011
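Pol iota at 10 nM preincubated 15 min with compounds at room temperature; reaction started with fluorescent substrate, 50 nM final. Fluorescence read kinetically at 0 and 10 min; buffer-only wells as negative control.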
FEN1 inh – qHTS Assay for the Inhibitors of Human Flap endonuclease 1 (FEN1). Recombinant FEN1 flap cleavage, fluorescence, 15 min. Potency, µM (titrated, usually from 114 µM), most hits filed as inhibitors. 0.35% of 390,000 active. AID 588795, 2011; further: nearly all actives have a fitted effect of over 65% in size
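Nuclease activity of 10 nM FEN1 was measured after 15 min of room-temperature exposure to titrated compounds, by adding 50 nM flap substrate and reading plates at 0 and 15 min.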
Pol kappa inh – qHTS for Inhibitors of Polymerase Kappa. DNA polymerase kappa (Homo sapiens), Q9UBT6. purified Pol kappa, fluorescent DNA synthesis assay, 10 min. Potency, µM (top dose mostly 107 µM), usual class: inhibitors. 0.53% of 400,000 active. AID 588579, 2011
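Activity was followed as the change in fluorescence between reads at 0 and 10 min after starting the reaction with 50 nM substrate. Beforehand, 10 nM polymerase had been preincubated with compound for 15 min at room temperature.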
WRN helicase inh-2 – qHTS for Inhibitors of WRN Helicase: Confirmatory Assay for Cherry-picked Compounds. AID 720497, 2013. Potency, µM (series often up to 57.1 µM), hits mostly inhibitors. 63% of 610 active. shares compounds with WRN helicase inh-1. WRN helicase DNA unwinding, fluorescence kinetic; further: nearly all actives have a fitted effect of over 65% in size
TO DNA binding – qHTS for Inhibitors of WRN Helicase: Thiazole Orange DNA Binding Counterscreen; shares compounds with WRN helicase inh-1; thiazole orange DNA binding displacement, fluorescence; Potency, µM (top dose mostly 57.1 µM), usual class: inhibitors; 10% of 610 active; AID 720499, 2013;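 further: drop in dye fluorescence marks compound binding to DNA; nearly all actives have a fitted effect of over 60% in size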
BLM helicase inh – qHTS for Inhibitors of WRN Helicase: BLM Helicase Counterscreen for WRN Inhibitors. shares compounds with WRN helicase inh-1. Recombinant BLM helicase DNA unwinding, red fluorescence. Potency, µM (titrated, usually from 57.1 µM), most hits filed as inhibitors. 60% of 610 active. AID 720503, 2013; further: nearly all actives have a fitted effect of over 60% in size
Large screens that a line does not name were inactive (follow-up assays come after a bar, where shown). Rows were chosen to be rich in hits. Some 2.4% of all compounds tested hit in one or more screens of this group. The call rests on the fitted dose curve; in most records, active means well fitted curve in the direction sought with a large enough effect; inconclusive means small, poorly fitted or top-dose-only effect, or another doubt; inactive means no such curve, though single readings can be large; an effect the other way counts as inactive or inconclusive.

CC1CCN(S(=O)(=O)c2ccc(NC(=O)c3ccccc3F)cc2)CC1	WRN helicase inh-1 inconclusive
COC(=O)c1c(NC(=O)CCCOc2ccc(C)cc2)sc2c1C(C(=O)OC)CC2 (stereo unspecified)	POLI inh inconclusive, FEN1 inh 79.4µM, Pol kappa inh inconclusive (no result: WRN helicase inh-1) | WRN helicase inh-2 inactive | TO DNA binding 24.1µM | BLM helicase inh inconclusive
CC(C)N1CCc2c(sc(NC(=O)c3cc4cc([N+](=O)[O-])ccc4s3)c2C(N)=O)C1	WRN helicase inh-1 79µM, FEN1 inh inconclusive | WRN helicase inh-2 17µM | TO DNA binding 17µM | BLM helicase inh 14µM
N#C/C(=C/c1ccc(O)c(O)c1)c1nc2ccccc2[nH]1	POLB inh inconclusive, WRN helicase inh-1 35.5µM, POLH inh 3.16µM, POLI inh inconclusive, FEN1 inh inconclusive, Pol kappa inh 10µM | WRN helicase inh-2 6.07µM | TO DNA binding inactive | BLM helicase inh 8.57µM
Cc1ccc2occ(CC(=O)Nc3ccc(Cl)c(C(F)(F)F)c3)c2c1	none (no result: WRN helicase inh-1)
O=S(=O)(Nc1cc(Sc2ncn[nH]2)c(O)c2ccccc12)c1ccccc1	POLB inh inconclusive, WRN helicase inh-1 35µM, POLH inh 22µM, POLI inh 1.1µM, FEN1 inh 20µM | WRN helicase inh-2 inconclusive | TO DNA binding inactive | BLM helicase inh inconclusive
CCOC(=O)c1c(-c2ccc(F)cc2)csc1NC(=O)CN1C(=O)NC2(CCCCC2C)C1=O (stereo unspecified)	POLB inh inconclusive, WRN helicase inh-1 inconclusive, POLH inh inconclusive, POLI inh inconclusive, FEN1 inh inconclusive, Pol kappa inh inconclusive | WRN helicase inh-2 inactive | TO DNA binding inactive | BLM helicase inh inactive
N#CC(=C(/N)Sc1ccccc1N)/C(C#N)=C(/N)Sc1ccccc1N	none (no result: POLB inh, WRN helicase inh-1, POLH inh, POLI inh, FEN1 inh)
O=C1C=C(c2ccccc2)C(=O)N1Nc1ccccc1	WRN helicase inh-1 inconclusive | WRN helicase inh-2 inactive | TO DNA binding inactive | BLM helicase inh inactive
CC(C)n1c(O)c(/C=C2\C=NN=C2c2ccccc2)sc1=S	none
CCOc1ccc(/C=C/C(=O)Nc2sc3c(c2C(=O)OC)C(C(=O)OC)CC3)cc1 (stereo unspecified)	POLH inh 50.1µM, POLI inh inconclusive, FEN1 inh inconclusive (no result: WRN helicase inh-1) | WRN helicase inh-2 inactive | TO DNA binding inactive | BLM helicase inh inconclusive
COc1ccc(-n2c(O)c(/C=N/NS(=O)(=O)c3ccc(C)cc3)c3ccccc3c2=O)cc1OC	POLB inh inconclusive, WRN helicase inh-1 40µM, POLI inh 40µM | WRN helicase inh-2 inactive | TO DNA binding inactive | BLM helicase inh inconclusive
COc1ccc(C)c2sc(N(Cc3cccnc3)C(=O)C3CCCCC3)nc12	none (no result: WRN helicase inh-1)
CCOc1ccccc1-n1c(=O)c2ccccc2c2ccccc2c1=O	WRN helicase inh-1 inconclusive | WRN helicase inh-2 inactive | TO DNA binding inactive | BLM helicase inh inactive
CNc1ccccc1C(C)(C)c1cc(-c2cccc(Br)c2)no1	WRN helicase inh-1 79µM, POLH inh inconclusive, POLI inh inconclusive | WRN helicase inh-2 inconclusive | TO DNA binding inactive | BLM helicase inh inconclusive
COc1ccc(SCC(CC(C)C)N2CCN(C)CCC2=O)cc1 (stereo unspecified)	none (no result: POLB inh, WRN helicase inh-1, POLH inh)
CC(=O)NCCCS(=O)(=O)O	none (no result: POLB inh, WRN helicase inh-1, POLH inh, POLI inh, FEN1 inh)
